# Counter-ions that a name gives are not always drawn.
# Test system: Danio rerio larvae (5 dpf)
# Assay: activity during first hour (no stimuli), difference vs DMSO (percentage points (treated minus DMSO)); higher = more of the behaviour than the DMSO vehicle control
# Details: 10 µM; exposure time: 3 h pre-incubation + 3 h imaging
# Experimental: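 5-dpf wild-type zebrafish larvae were imaged in 96-well plates. They were treated with 190 Tocris FDA-approved drugs at 10 µM (1 µl/ml DMSO) for 3 h before and 3 h during imaging at 28.5 °C, 48 larvae per drug. Automated image analysis gave % time moving and optomotor responses. Values are drug group mean minus DMSO vehicle mean (n=844), in percentage points, for 10 behaviours.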
row,Structure (SMILES),activity during first hour
1,CC(C)OC(=O)C(C)(C)Oc1ccc(C(=O)c2ccc(Cl)cc2)cc1 [Fenofibrate],6.44
2,CN/C(=N\CCSCc1nc[nH]c1C)NC#N [Cimetidine],3.11
3,CN(C)C(=N)NC(=N)N [Metformin hydrochloride],-6.37
4,CCN(Cc1ccncc1)C(=O)C(CO)c1ccccc1 (stereo not given) [Tropicamide],-5.17
5,C[C@@H](O[C@H]1OCCN(Cc2n[nH]c(=O)[nH]2)[C@H]1c1ccc(F)cc1)c1cc(C(F)(F)F)cc(C(F)(F)F)c1 [Aprepitant],-7.38
6,CCc1c2c(nc3ccc(OC(=O)N4CCC(N5CCCCC5)CC4)cc13)-c1cc3c(c(=O)n1C2)COC(=O)[C@]3(O)CC,-4.43
7,CCC(=O)O[C@]1(C(=O)SCF)[C@H](C)C[C@H]2[C@@H]3C[C@H](F)C4=CC(=O)C=C[C@]4(C)[C@@]3(F)[C@@H](O)C[C@@]21C [Fluticasone propionate],7.17
8,Nc1ncn([C@H]2C[C@H](O)[C@@H](CO)O2)c(=O)n1 [Decitabine],0.325
9,Nc1nc2c(ncn2COCCO)c(=O)[nH]1 [Acyclovir],-2
10,CC(C)n1c(/C=C/C(O)CC(O)CC(=O)O)c(-c2ccc(F)cc2)c2ccccc21 (stereo not given) [Fluvastatin sodium],1.98
11,CN(C)CCc1c[nH]c2ccc(C[C@H]3COC(=O)N3)cc12 [Zolmitriptan],7.82
12,COC(c1ccccc1)(c1ccccc1)[C@H](Oc1nc(C)cc(C)n1)C(=O)O [Ambrisentan],1.9
13,Nc1nc(F)nc2c1ncn2[C@@H]1O[C@H](CO)[C@@H](O)[C@@H]1O [Fludarabine],3.66
14,CC(C)C(=O)OCC(=O)[C@@]12O[C@H](C3CCCCC3)O[C@@H]1C[C@H]1[C@@H]3CCC4=CC(=O)C=C[C@]4(C)[C@H]3[C@@H](O)C[C@@]12C [Ciclesonide],-9.57
15,O=C(NCC1CCCCN1)c1cc(OCC(F)(F)F)ccc1OCC(F)(F)F (stereo not given) [Flecainide acetate],0.441
16,Cn1nnc2c(C(N)=O)ncn2c1=O [Temozolomide],7.11
17,C/C(O)=C(\C#N)C(=O)Nc1ccc(C(F)(F)F)cc1 [Teriflunomide],-8.27
18,Clc1ccccc1C(c1ccccc1)(c1ccccc1)n1ccnc1 [Clotrimazole],-21.6
19,COc1c(C)c2c(c(O)c1C/C=C(\C)CCC(=O)O)C(=O)OC2 [Mycophenolic acid],2.64
20,OCCN1C[C@H](O)[C@@H](O)[C@H](O)[C@H]1CO [Miglitol],-1.33

row,Structure (SMILES),activity during first hour
1,COc1ccccc1Oc1c(NS(=O)(=O)c2ccc(C(C)(C)C)cc2)nc(-c2ncccn2)nc1OCCO [Bosentan],1.27
2,CCCN(CCC)S(=O)(=O)c1ccc(C(=O)O)cc1 [Probenecid],-2.71
3,O=C1CCc2ccc(OCCCCN3CCN(c4cccc(Cl)c4Cl)CC3)cc2N1 [Aripiprazole],8.28
4,CN1CCC[C@@H]1CCO[C@](C)(c1ccccc1)c1ccc(Cl)cc1 [Clemastine fumarate],4.9
5,CC(C)c1ccc2oc3nc(N)c(C(=O)O)cc3c(=O)c2c1 [Amlexanox],6.6
6,Cc1cc2c(s1)Nc1ccccc1N=C2N1CCN(C)CC1 [Olanzapine],8.05
7,CN(CCOc1ccc(CC2SC(=O)NC2=O)cc1)c1ccccn1 (stereo not given) [Rosiglitazone],2.2
8,O=C(Nc1c(Cl)cncc1Cl)c1ccc(OC(F)F)c(OCC2CC2)c1 [Roflumilast],-15.3
9,Clc1ccc(COC(Cn2ccnc2)c2ccc(Cl)cc2Cl)c(Cl)c1 (stereo not given) [Miconazole nitrate],-18.4
10,CN(C)CC/C=C1/c2ccccc2COc2ccc(CC(=O)O)cc21 [Olopatadine hydrochloride],-0.591
11,COc1cc2nccc(Oc3ccc(NC(=O)C4(C(=O)Nc5ccc(F)cc5)CC4)cc3)c2cc1OC,20
12,CC(C)c1nc(CN(C)C(=O)N[C@H](C(=O)N[C@@H](Cc2ccccc2)C[C@H](O)[C@H](Cc2ccccc2)NC(=O)OCc2cncs2)C(C)C)cs1 [Ritonavir],-0.488
13,COc1ccc([C@@H]2Sc3ccccc3N(CCN(C)C)C(=O)[C@@H]2OC(C)=O)cc1 [Diltiazem hydrochloride],-3.56
14,Brc1c(NC2=NCCN2)ccc2nccnc12,-17
15,COc1ccc(C[C@@H](C)NC[C@H](O)c2ccc(O)c(NC=O)c2)cc1 [Arformoterol tartrate],45.9
16,OCc1cc(C(O)CNCCCCCCOCCCCc2ccccc2)ccc1O (stereo not given) [Salmeterol xinafoate],14.1
17,Clc1ccc2nsnc2c1NC1=NCCN1 [Tizanidine hydrochloride],-14.2
18,CO[C@H]1/C=C/O[C@@]2(C)Oc3c(C)c(O)c4c(O)c(c5c(nc6cc(C)ccn65)c4c3C2=O)NC(=O)/C(C)=C\C=C\[C@H](C)[C@H](O)[C@@H](C)[C@@H](O)[C@@H](C)[C@H](OC(C)=O)[C@@H]1C [Rifaximin],-0.0836
19,OC(CNCC(O)C1CCc2cc(F)ccc2O1)C1CCc2cc(F)ccc2O1 (stereo not given) [Nebivolol hydrochloride],4.97
20,Cc1ccc(NC(=O)c2ccc(CN3CCN(C)CC3)cc2)cc1Nc1nccc(-c2cccnc2)n1 [Imatinib mesylate],-12.5

# — the supplement of paper PMC9023506
